In ChEMBL document CHEMBL3988442, “University of Dundee, Small-Polar-MMV Screening Library” (2021):
Hit rate of the full screen: of about 48,000 compounds, about 13,000 (27%) showed an effect of 50% or more. The list shows a part of the results.

Test system: Wolbachia pipientis
Test: Anti-Wolbachia Cell-Based Screen
Assay type: functional
Parameters: scale not given: in the data most compounds retested in dose-response had high values
Details: 5 µM

Row | Structure (SMILES) | Percent Effect [%]
1 | c1ccc2oc(CCCN3CCCC(Cn4cncn4)C3)nc2c1 (configuration not stated) | 99.07
2 | Cc1ccc2c(c1)C(NC(=O)N(C)C)CC21CCN(CC2CC2)CC1.O=C(O)C(F)(F)F (configuration not stated) | 116.9
3 | Cc1ccc(C(=O)NS(=O)(=O)Cc2ccon2)c(C)c1 | -32.05
4 | COc1cccc(CCC(=O)N2CCN(Cc3noc(C)n3)CC2)c1 | -5.031
5 | CCOCCN1CCN(Cc2nnc(C3CC3)o2)CC1CC (configuration not stated) | 2.687
6 | O=S1(=O)c2cnccc2OC(COc2ccccc2)CN1CC1CC1 (configuration not stated) | 96.1
7 | O=C(Cc1ccccc1F)NCC1CCN(CCN2CCOCC2)C1 (configuration not stated) | 8.19
8 | COc1ccc(C)cc1NC(=O)Nc1cnc(N2CCN(C)CC2)nc1 | -7.75
9 | O=C(O)C(F)(F)F.c1csc(CN2CCc3onc(Cn4cccc4)c3C2)c1 | -13.64
10 | CC(C)c1cc2c(s1)NC(c1ccccn1)NC2=O (configuration not stated) | 80.13
11 | CC[C@@H]1N(Cc2ccc(F)cc2)CCC[C@]12CCC(=O)N2C.O=C(O)C(F)(F)F | 88.6
12 | Cc1cccc(CN2CCC3(CCCN(Cc4cnn(C)c4)C3)C2)n1.O=C(O)C(F)(F)F.O=C(O)C(F)(F)F (configuration not stated) | 99.91
13 | CCOc1ccnc(NCCc2nc(C)cc(=O)[nH]2)n1 | 25.33
14 | CN1CCC(N(C)CCC(=O)N2CCC(Cc3ccc(F)cc3)CC2)C1 (configuration not stated) | -0.3221
15 | COCC(=O)N1CC[C@@H](OCC2CC2)[C@@H]1Cc1cccnc1.O=C(O)C(F)(F)F | 1.513
16 | Cc1cc(NC(=O)NC(C)CO)ccc1OCC(F)(F)F (configuration not stated) | -7.879
17 | CS(=O)(=O)N1CC2(CCCN(CC3CC3)C2)Cc2ccccc21 (configuration not stated) | 118.5
18 | COc1ccccc1OCc1nc(C(C)C)no1 | -14.46
19 | CCOc1ccc(C#N)cc1NC(=O)N1CCCC(NC(=O)CC)C1 (configuration not stated) | -6.604
20 | COc1ccc2nc(C)c(C(=O)NCCN3CCS(=O)(=O)CC3)cc2c1 | 7.609
21 | CC1(C)[C@H]2CC=C(CN3CCCn4nc(C(=O)O)cc4C3)[C@@H]1C2 | -7.582
22 | Cc1ccc(C2(C(=O)N3CCC(n4cc(C(C)O)nn4)CC3)CC2)cc1 (configuration not stated) | -9.43

Row | Structure (SMILES) | Percent Effect [%]
23 | CC(C)N(C)Cc1nnc2n1CCN(Cc1ccncc1)CC2.O=C(O)C(F)(F)F.O=C(O)C(F)(F)F.O=C(O)C(F)(F)F | -8.532
24 | CC1(C)OC(=O)N(CCCOc2ccc(F)cc2)C1=O | 96.74
25 | c1cn(CC2CC2)c(C2CCN(CCC3CCOC3)CC2)n1 (configuration not stated) | -2.095
26 | CCc1nc(CN2CCCN(c3ncnc4ccccc34)CC2)no1 | 29.73
27 | Cc1nonc1CN(C)Cc1nc(-c2ccccc2Cl)oc1C | -14.91
28 | COCc1ncn(Cc2nc(-c3ccc(OC)cc3F)oc2C)n1 | -0.9498
29 | Cc1ccsc1CN(CCN(C)C)C(=O)c1cc2ccccc2[nH]1 | -9.122
30 | CN(C)C(=O)Cc1ccccc1NCc1cccc2cccnc12 | -12.16
31 | O=C(O)C(F)(F)F.O=C(O)C(F)(F)F.c1coc(CN2C[C@@H]3CN(Cc4ccoc4)CCO[C@@H]3C2)c1 | 116.5
32 | Cc1ccc(F)c(OC2(C(=O)O)CCN(C(=O)c3ccco3)CC2)c1 | -23.64
33 | COCCN(Cc1cc(O)nc2ccccc12)C(=O)NC(C)C | 129.1
34 | FC(F)(F)c1cccnc1N1CCC(OC2CCOCC2)CC1 | 1.629
35 | CC(=O)N1CCCN(C(=O)c2cnn(-c3ccccc3Cl)c2)CC1 | 140
36 | CCC(C)NC(=O)CN1CCC2(CC1)OCCO2 (configuration not stated) | 3.422
37 | CCc1sc(C(=O)Nc2cnn(CCN(C)C)c2)cc1C | 11.53
38 | COCCN1CCO[C@@H]2CN(C(=O)c3ccc4[nH]ccc4c3)CC[C@@H]2C1 | -49.46
39 | CC(=O)NCCNC(=O)CN1CCN(Cc2nccn2C)C(C)C1 (configuration not stated) | 1.772
40 | O=C(O)C(F)(F)F.O=C(O)C(F)(F)F.O=C1CC[C@H]2[C@H](CCN2c2ncc(F)cn2)N1c1cccnc1 | -9.717
41 | CN1CCN(C2CCN(Cc3ccc(Cl)s3)CC2)C1=O | -8.107
42 | Cn1cc(CNC(=O)Nc2ccc(S(=O)(=O)C(F)F)cc2)cn1 | -23.54
43 | CNC(=O)N1C[C@H]2N(c3ncccn3)CCC[C@@]2(C(=O)NCC2CC2)C1 | 110.5
44 | CN(C)Cc1cc(C2CCCN(S(=O)(=O)c3cccc(Cl)c3)C2)nn1C (configuration not stated) | 157.3

Row | Structure (SMILES) | Percent Effect [%]
45 | COc1cccc2c1OCC(CNC(=O)Cc1c(C)nc(N)nc1C)C2 (configuration not stated) | -7.382
46 | O=C(NC1CCCC1)C1Cc2nc(-c3ccsc3)sc2N1CC1CC1 (configuration not stated) | 63.55
47 | CCN1CCOCC2(CCCN(C(=O)c3ccccc3F)C2)C1.O=C(O)C(F)(F)F (configuration not stated) | 106.1
48 | NCCn1nc(C2CCN(Cc3ccc(Cl)c(Cl)c3)C2)c2nccnc21 (configuration not stated) | 1.426
49 | CC(Cc1cn(CCc2n[nH]c(=O)[nH]2)nn1)c1ccccc1 (configuration not stated) | 124.9
50 | COc1ccc(N2CCCN(CC(=O)N3CCNC(=O)C3)CC2)cc1 | -7.971
51 | NC(=O)CCn1ccc(NC(=O)c2ccc(Br)o2)n1 | -16.68
52 | Cc1noc(C)c1CNc1cccc(C(=O)N(C)c2ccccc2)c1 | 8.742
53 | Cc1nc2c(N3CCC(O)(Cn4ccnc4)CC3)ncnc2o1 | 2.472
54 | CC1=N[C@@]2(CC[C@@H]3CN(Cc4ccc(C)cc4)C[C@@H]32)C(=O)N1CC1CC1.O=C(O)C(F)(F)F | 104.5
55 | O=C(O)C(F)(F)F.O=C(c1ccc[nH]1)N1CCCn2c(CNC3CCC3)nnc2C1 | 88.36
56 | Cc1nn(C)c(N2CCOCC2)c1CNCc1ccc(Cl)s1 | 2.748
57 | CC(=O)N1CCC(NCc2cccnc2N(C)Cc2ccccc2)CC1 | -20.17
58 | CC(C)(C)NC(=O)N1CCN2C(=O)OCC2C1 (configuration not stated) | -12.64
59 | Cc1nc2c(c(NCc3ccccc3)n1)CCN(C(=O)NC(C)C)CC2 | 7.807
60 | COC(C)(C)Cn1ccnc1-c1cccc(C(C)N(C)C)c1 (configuration not stated) | 3.994
61 | Fc1ccc(CN2C[C@@H]3OCCN(CCN4CCCC4)[C@@H]3C2)cc1.O=C(O)C(F)(F)F.O=C(O)C(F)(F)F.O=C(O)C(F)(F)F | -5.638
62 | CCn1cc(CN2CCCn3nc(CNC(=O)N(C)C)cc3C2)cn1 | 15.22
63 | c1cnc(NCc2noc3c2CN(C2CCOCC2)CC3)nc1 | -17.2
64 | Cc1cc(CN(C)C(=O)NCc2cccc(N3CCCC3=O)c2)no1 | 2.405
65 | CC(C)N1c2sc(-c3ccccc3)nc2CC1C(=O)NC1CCCC1 (configuration not stated) | 22.35
66 | O=C(CSC1=NS(=O)(=O)c2cc(F)ccc2N1)c1ccc(Cl)cc1 | 4.147

Row | Structure (SMILES) | Percent Effect [%]
67 | CS(=O)(=O)NC1CCN(C(=O)c2cc3ccccc3s2)C1 (configuration not stated) | -26.49
68 | COc1c(CNCC(=O)N2CCN(C)CC2)c(C(C)C)nn1C | 95.67
69 | NC(=O)CN1CCCC(c2ccnc(Nc3ncccn3)c2)C1 (configuration not stated) | 104.7
70 | O=C(O)C1(Cc2ccc(F)cc2F)CCCN(Cc2ccccn2)C1 (configuration not stated) | -12.03
71 | Oc1ccc(N2CCN(Cc3cc4c(cc3Br)OCCO4)CC2)cc1 | -10.73
72 | Cn1cc2c(n1)C(CNCc1ccco1)OCC2.O=C(O)C(F)(F)F.O=C(O)C(F)(F)F (configuration not stated) | 145.8
73 | CCNC(=O)C(C)(C)NC(=O)NCc1cccc(Br)c1 | 5.794
74 | O=C(c1cccs1)N1CCOCC2(C1)CN(c1ccccc1)C(=O)CO2 (configuration not stated) | 85.77
75 | CN(C)C1(CNc2nccc(-c3cnn(C)c3)n2)CCSC1 (configuration not stated) | 0.386
76 | Cc1oc(-c2ccc(Cl)cc2)nc1C(=O)NC1=NCCS1 | -49.42
77 | Cn1cc(-c2c(C#N)c(N)nc3c2CCc2[nH]ccc2-3)cn1 | 4.236
78 | Cc1n[nH]c(C)c1C1COCCN1C(=O)c1cc(Cl)c[nH]1 (configuration not stated) | -20.41
79 | CN(C)CC(=O)N1CCC2(CCN(Cc3ccccn3)C2=O)C1 (configuration not stated) | -12.92
80 | Cc1nc(CN2C[C@@H](NS(=O)(=O)N(C)C)[C@H](C(C)C)C2)cs1 | -0.9733
81 | CCOCC(O)CN1CCN(C(=O)c2cccnc2OC)CC1 (configuration not stated) | -8.967
82 | O=C(Nc1ccn(Cc2cccc3cccnc23)n1)C1COCCO1 (configuration not stated) | -13.67
83 | COc1ccc(C(=O)N2CCOC(Cc3cccc(C(F)(F)F)c3)C2)o1 (configuration not stated) | -4.741
84 | CSc1ccccc1CN1C[C@@H]2CC[C@H](C1)N(CC1CC1)C2=O | -21.61
85 | O=C(NCCc1nc2ccccc2s1)c1coc(CN2CCOCC2)c1 | -17.38
86 | Cn1nc(COCC2CC2)c2c1CN(CC1CC1)CC2.O=C(O)C(F)(F)F.O=C(O)C(F)(F)F | 100.4
87 | CN1CCOC(C(=O)Nc2nc(-c3ccccc3F)n[nH]2)C1 (configuration not stated) | -6.828
88 | CCc1ccc(CN2CCc3ncnc(N4CCOCC4)c3CC2)o1.O=C(O)C(F)(F)F | 10.74

Row | Structure (SMILES) | Percent Effect [%]
89 | O=C(NC1CCCN(CCCc2ccccc2)C1)c1ccncc1 (configuration not stated) | 84.08
90 | O=C(O)C(F)(F)F.O=S(=O)(NC[C@]12COC[C@H]1CN(CCc1ccccc1)C2)C1CC1 | -3.746
91 | COc1ccc(F)cc1Cn1nc(C(N)=O)ccc1=O | 1.725
92 | COCCNC(=O)N1CCC(NC(C)C)CC1 | 8.533
93 | CC(=O)N[C@@H](CC(C)C)C(=O)N1CCC(n2cc(CC(C)C)nn2)CC1 | -6.729
94 | CC(NC(=O)c1ccoc1)C(=O)N(C)Cc1ccsc1 (configuration not stated) | 8.82
95 | CCc1ncc2c(n1)CN(CC(=O)NCCOc1ccccc1)CC2 | -2.298
96 | CC(C)CN1CC(c2nc(-c3ccsc3)c[nH]2)CC1=O (configuration not stated) | -7.374
97 | CN1CCC(Cc2cncc(-c3ccccc3C(=O)O)n2)C1 (configuration not stated) | 111.7
98 | CS(=O)(=O)N1C[C@H](NC(=O)c2ccno2)[C@@H]2OCCC[C@@H]21 | 97.34
99 | COc1cccc(CNC(=O)c2cccnc2N)c1 | 120.4
100 | COc1ccccc1OC1CN(Cc2ccc(C(=O)O)cc2)C1 | -24.62
101 | COCCn1cnnc1CN(C)c1nc(N)nc2c1CCCC2 | 15.13
102 | CS(=O)(=O)c1ncc(CN2CCN3CCCC3C2)n1CC1CCCCC1 (configuration not stated) | 0.5285
103 | O=C(Nc1ccccc1F)N(CCO)Cc1ccsc1 | -6.968
104 | C1CCC(c2nc3c(c(N4CC(N5CCOCC5)C4)n2)CCNCC3)C1 | -4.65
105 | COCCCNC(=O)NCc1ccc(N2CCOC(C)C2)nc1 (configuration not stated) | -2.359
106 | COc1ccc(CCNC(=O)NC2CCCC2)cc1OC | 1.175
107 | CNC(=O)[C@H]1C[C@H]2OCC[C@H]2N(CCOc2ccc(Cl)cc2)C1.O=C(O)C(F)(F)F | -0.765
